DNMT1 block: human DNMT1 methyltransferase inhibitors, primary screen, biochemical, molecular beacon, fluorescence, HinP1I cleavage, uHTS. DNA (cytosine-5)-methyltransferase 1 (Homo sapiens), P26358. inhibition (reported as % activation of signal), % at 10 µM. 0.83% of 360,000 active. AID 588458, 2011; in the data active = inhibition above about 50%
Target sequence (P26358 504-1616 limits assumed): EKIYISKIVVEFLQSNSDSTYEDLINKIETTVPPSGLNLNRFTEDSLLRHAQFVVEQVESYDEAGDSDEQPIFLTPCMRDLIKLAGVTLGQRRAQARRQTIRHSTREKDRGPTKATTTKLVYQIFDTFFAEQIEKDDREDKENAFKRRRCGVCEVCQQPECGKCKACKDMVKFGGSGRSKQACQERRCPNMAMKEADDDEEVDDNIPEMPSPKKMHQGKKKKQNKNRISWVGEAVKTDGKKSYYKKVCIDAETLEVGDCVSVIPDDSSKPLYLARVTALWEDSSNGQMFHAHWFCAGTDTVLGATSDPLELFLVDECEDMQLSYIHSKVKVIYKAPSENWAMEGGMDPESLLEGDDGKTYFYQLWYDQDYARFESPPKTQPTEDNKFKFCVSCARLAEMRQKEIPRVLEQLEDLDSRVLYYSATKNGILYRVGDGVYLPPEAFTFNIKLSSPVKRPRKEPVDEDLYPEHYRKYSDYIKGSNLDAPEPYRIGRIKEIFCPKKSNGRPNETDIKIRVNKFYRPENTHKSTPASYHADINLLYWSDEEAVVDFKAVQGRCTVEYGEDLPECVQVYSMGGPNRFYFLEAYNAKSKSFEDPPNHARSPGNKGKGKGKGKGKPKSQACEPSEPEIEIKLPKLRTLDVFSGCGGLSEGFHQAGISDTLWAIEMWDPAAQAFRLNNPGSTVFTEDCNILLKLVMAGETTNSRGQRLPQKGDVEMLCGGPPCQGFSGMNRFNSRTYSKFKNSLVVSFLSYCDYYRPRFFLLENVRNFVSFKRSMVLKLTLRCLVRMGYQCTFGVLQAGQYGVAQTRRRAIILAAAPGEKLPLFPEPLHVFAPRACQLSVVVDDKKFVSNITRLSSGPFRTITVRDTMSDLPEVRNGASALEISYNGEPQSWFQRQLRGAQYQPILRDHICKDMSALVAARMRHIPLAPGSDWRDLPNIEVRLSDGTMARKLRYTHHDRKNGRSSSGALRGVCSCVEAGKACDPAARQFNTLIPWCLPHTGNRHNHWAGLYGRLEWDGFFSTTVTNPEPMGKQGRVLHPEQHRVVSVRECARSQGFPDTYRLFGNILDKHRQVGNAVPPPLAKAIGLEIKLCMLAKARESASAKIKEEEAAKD
MBD2 DNA inh: inhibitors of MBD2 binding to methylated DNA, primary screen, biochemical, TR-FRET, DNA-binding domain, human; MBD2 binding to methylated oligonucleotide; inhibition, % at 4.4 µM; 0.31% of 370,000 active; in the data active = inhibition above about 13%
PG9 Ab binder: binders of HIV-1 gp120 antibody PG9, primary screen, biochemical, TR-FRET; HIV-1 gp120 / PG9 antibody interaction; TR-FRET gp120-PG9 antibody binding; inhibition, % at 6.7 µM; 0.43% of 360,000 active; in the data active = inhibition above about 8.5%
rCAG binder: binders of r(CAG) RNA repeats, primary screen, biochemical, fluorescence | 1.3% of 370,000 active | inhibition, % at 3 µM | r(CAG) RNA repeat, TO-PRO-1 dye displacement fluorescence;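 active = inhibition above the plate cutoff, the mean of all test compounds on that plate plus 3 SD, cut at about 35% in these data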;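 also: 0% = DMSO alone and 100% = 100 µM mitoxantrone as full dye displacement; higher means more dye released from RNA so lower well fluorescence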
LEDGF integ inh: blockers of LEDGF/p75-dependent integrase strand transfer – biochemical, TR-FRET, high throughput, primary screen | HIV-1 integrase (with human LEDGF/p75) | TR-FRET IN-LEDGF/p75 DNA integration, Eu/Cy5 | inhibition, % at 3.7 µM | 0.64% of 370,000 active;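 active = inhibition above the screen-wide mean plus 3 SD, cut at about 13% in these data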;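 also: signal is the Cy5 over europium emission ratio at 671 and 618 nm; 0% = plate median of compound wells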
UHRF1 binding: UHRF1 methylated DNA binding inhibitors, primary screen, counter-screen for MBD2 inhibitor project, biochemical, TR-FRET, human UHRF1, single concentration; UHRF1 binding to methylated oligo; inhibition, % at 4.4 µM; 0.75% of 370,000 active; AID 687016, 2013; E3 ubiquitin-protein ligase UHRF1 (Homo sapiens), Q96T88; in the data active = inhibition above about 21%;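 also: UHRF1 SRA domain binding a hemimethylated CpG hairpin DNA probe; 0% = median of test compound wells and 100% = reference inhibitor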
rCAG bind conf: small molecules binding CAG repeat RNA – biochemical, fluorescence, confirmation. shares compounds with rCAG binder. r(CAG) RNA repeat, TO-PRO-1 dye displacement fluorescence. inhibition, % at 3 µM. 70% of 4,300 active;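 active = inhibition above a per-plate cutoff, the mean inhibition of sample wells plus 3 SD, cut at about 35% in these data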;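 also: loss of TO-PRO-1 fluorescence as compound displaces dye from 1x1 AA loop RNA; 0% = DMSO only wells and 100% = 100 µM mitoxantrone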
DNA CAG counter: displacement of TO-PRO-1 from CAG DNA duplex, counter-screen for rCAG RNA repeat binder project, biochemical, fluorescence, TO-PRO-1 dye, d(CAG) DNA oligo. shares compounds with rCAG binder. AID 652068, 2013. d(CAG) DNA oligo TO-PRO-1 dye displacement. 94% of 4,300 active. inhibition, % at 3 µM;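 active = inhibition above its plate's cutoff, the mean test-well inhibition plus 3 SD, cut at about 4.8% in these data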;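 also: 0% = DNA dye mix with DMSO and 100% = 100 µM mitoxantrone; hits displace the dye from DNA and so lower well fluorescence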
* marks the source's active call; other numbers are inactive results; · = not tested or not shown. In the library only some 3.5% were active in any assay of this set; here they are far more common.

SMILES	DNMT1 block	MBD2 DNA inh	PG9 Ab binder	rCAG binder	LEDGF integ inh	UHRF1 binding	rCAG bind conf	DNA CAG counter
COc1ccc(-c2nn(-c3ccccc3)cc2/C=C(\CC(=O)O)c2nc3ccccc3s2)cc1OC	-9	6	2	53*	6	1	64*	22*
Cc1ccc([C@H]2C(C(=O)O)=CC[C@@H](c3ccc4c(c3)OCO4)N2S(=O)(=O)c2ccc(C)cc2)cc1	1	-1	-3	63*	0	-2	61*	22*
Cc1ccccc1C(=O)Nc1cccc(C(=O)Nc2ccccc2C(=O)O)c1	-3	4	-1	36*	-5	1	23	3
Cc1ccc(S(=O)(=O)N(C(=O)c2ccco2)c2cc3sc(=O)oc3c3ccccc23)cc1	16	2	1	88*	2	-2	40*	17*
Cc1ccc(-c2cc(C(=O)NCc3cnn(C)c3C)c3cc(Br)ccc3n2)cc1	10	2	-8	9	-1	-2	·	·
Cc1csc(NC(=O)CSc2nncn2C)n1	3	-4	-1	-2	1	0	·	·
CN1C(=O)/C(=C/c2ccc(-c3ccccc3[N+](=O)[O-])o2)SC1=Nc1ccc(Cl)c(C(=O)O)c1	-10	-5	0	43*	2	-1	85*	51*
COc1cc(/C=C2\SC(=S)N(Nc3ccccc3)C2=O)cc(OC)c1OC	-2	-4	-2	8	-3	2	·	·
CN(Cc1ccccc1)S(=O)(=O)c1nnc(NC(=O)c2ccc(F)cc2)s1	-3	0	0	4	1	-1	·	·
O=C(Nc1ccc(Cl)cc1)N1CCN(Cc2nc3ccccc3c(=O)[nH]2)CC1	·	1	·	3	-1	3	·	·
O=C(O)/C=C\c1cn(-c2ccccc2)nc1-c1cc2ccccc2o1	-1	1	-1	72*	-4	4	62*	22*
O=C(O)c1cc(N/N=C/c2ccc(-c3ccccc3)cc2)ccc1Cl	3	-2	1	63*	0	0	76*	40*
C=CCOc1c(Br)cc(/C=N/Nc2ccc(C(=O)O)cc2)cc1OCC	4	3	-2	83*	3	-1	66*	26*
OCCCNc1ncnc2c1ncn2[C@H]1CN(Cc2ccc(Cl)cc2)C[C@@H](CO)O1	3	-6	1	-1	0	-1	·	·
CC(C)(C)c1ccc(OC(=O)Nc2ccc(O)c(C(=O)O)c2)cc1	-7	3	1	54*	4	-2	37*	11*
COc1ccc(C(=O)/C(C#N)=N/Nc2cccc([N+](=O)[O-])c2)cc1	-4	-4	-1	44*	1	1	52*	13*
N#Cc1ccc(NN=Nc2ccccc2C#N)cc1	-3	-5	-2	4	-2	-5	·	·
CSc1nc2n(n1)C(c1cccc(F)c1)C(C(=O)Nc1ccc(C)cc1C)=C(C)N2 (stereo unspecified)	38	1	2	-6	-1	8	·	·
Cc1sc2nc(SCC(=O)NCc3ccco3)n(C)c(=O)c2c1C	2	-3	2	3	-2	0	·	·
O=Cc1ccc(-c2nc3ccccc3s2)o1	0	-5	-2	5	4	-7	·	·
FC(F)(F)c1ccccc1Cc1c(-c2ccco2)nc2ccc(Br)cn12	21	0	-4	39*	1	18	5	2
COC(=O)c1ccc(COc2ccccc2/C=C(\C#N)C(=O)NC(C)C)cc1	1	1	-1	-1	-4	2	·	·
C[C@H]1O[C@@H](n2c3ccc(Cl)cc3c3ccc4c5cc(Cl)ccc5[nH]c4c32)[C@H](O)[C@H](O)[C@H]1O	·	0	·	78*	0	1	54*	43*
Cc1oc2c(cc(NS(=O)(=O)c3ccc4c5c(cccc35)C(=O)N4)c3ccccc32)c1C(=O)OC(C)C	-30	-5	2	37*	5	-3	38*	17*
Cc1ccccc1NC(=O)CN1C(=O)S/C(=C\c2ccc(-c3cc(C(=O)O)ccc3C)o2)C1=O	30	7	-4	10	-1	19	·	·
SMILES	DNMT1 block	MBD2 DNA inh	PG9 Ab binder	rCAG binder	LEDGF integ inh	UHRF1 binding	rCAG bind conf	DNA CAG counter
COc1ccc(/C=N/NC(=O)c2[nH]c3ccc(Cl)cc3c2-c2ccccc2)c(C(=O)O)c1OC	-3	1	-2	64*	3	-2	66*	25*
Cc1ccc(S(=O)(=O)N/N=C/c2ccc(OS(=O)(=O)c3ccc(C)c([N+](=O)[O-])c3)cc2)cc1	-8	-2	-3	35*	0	0	50*	15*
CCCN1CCN(CC(=O)NCC(=O)Nc2cccc(C)c2C)CC1	0	2	-1	-3	-6	0	·	·
O=C(COC(=O)CCc1ccccc1)NC1CCS(=O)(=O)C1 (stereo unspecified)	1	-7	-4	2	7	2	·	·
CCOC(=O)C1Nc2ccc(OC(F)(F)F)cc2C2C=CCC12 (stereo unspecified)	-31	0	-4	40*	0	-5	17	6.1*
CCCCCCCCN1C(=O)[C@@H](CC(=O)NCCCC)C[C@@]2(C(=O)OC)C1=C[C@H](COCc1ccccc1)O[C@@H]2C	·	-1	·	4	4	-2	·	·
CC1CC(=O)Nc2ccccc2N1C(=O)Cn1cnc2ccc(Br)cc2c1=O (stereo unspecified)	-6	5	-2	-2	-6	6	·	·
COc1cc(O)c(C(CC(=O)N2CCC(C)CC2)c2ccc3c(c2)OCO3)c(OC)c1 (stereo unspecified)	·	0	·	·	-2	2	·	·
O=C(Nc1c(C(=O)O)[nH]c2ccc(F)cc12)c1cccc(C(F)(F)F)c1	5	-5	2	63*	-2	-4	39*	8.8*
FC(F)(F)c1ccccc1/C=N/Nc1ccccn1	4	3	1	-7	0	-2	·	·
O=C(NNC(=S)NC1CCCCC1)c1sc2ccccc2c1Cl	-7	2	-2	83*	1	-5	82*	54*

Source: PubChem (several laboratories)
